From PubChem BioAssay (NCI)
This is part of a sample that, as a whole, favours compounds with a hit. Of some 83,000 tested, about 20% had one in any assay.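 Each cell line was grown in a 96-well plate and treated with one concentration of compound for 48 hours. Values below 10 were considered active.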 Activity calls are given as the source filed them.

Legend:
Assay in all cases: NCI-60 one-dose screen, 48 h (100 = growth as untreated, 0 = no growth, -100 = all killed)
Settings in all cases: 10 µM unless noted
SNB-75 CNS = tested on: SNB-75 CNS
SNB-19 CNS = tested on: SNB-19 CNS
U251 CNS = tested on: U251 CNS
PC-3 prostate = tested on: PC-3 prostate
SK-MEL-5 melanoma = tested on: SK-MEL-5 melanoma
UACC-62 melanoma = tested on: UACC-62 melanoma
LOX IMVI melanoma = tested on: LOX IMVI melanoma
SK-MEL-28 melanoma = tested on: SK-MEL-28 melanoma
SK-MEL-2 melanoma = tested on: SK-MEL-2 melanoma
EKVX NSCLC = tested on: EKVX NSCLC
SN12C renal = tested on: SN12C renal
UO-31 renal = tested on: UO-31 renal
TK-10 renal = tested on: TK-10 renal
ACHN renal = tested on: ACHN renal
CAKI-1 renal = tested on: CAKI-1 renal
A498 renal = tested on: A498 renal
CCRF-CEM leukemia = tested on: CCRF-CEM leukemia
HT29 colon = tested on: HT29 colon
MOLT-4 leukemia = tested on: MOLT-4 leukemia

Measured: growth

COc1ccc(-c2nc3ccc(-c4nnc(SCc5ccccc5)o4)cc3[nH]2)cc1OC
active: SNB-75 CNS -54.2% | U251 CNS 0.298% | UACC-62 melanoma 0.287% | LOX IMVI melanoma 7.48% | SN12C renal -2.42% | UO-31 renal -8.65% | ACHN renal -45.4%
inactive: SNB-19 CNS 28.1% | PC-3 prostate 50.9% | SK-MEL-5 melanoma 39.7% | SK-MEL-28 melanoma 30.6% | SK-MEL-2 melanoma 66.4% | EKVX NSCLC 58.1% | TK-10 renal 23% | CAKI-1 renal 16.2% | A498 renal 117% | CCRF-CEM leukemia 76.4%

Nc1nn2c(-c3cc4cc(Br)ccc4oc3=O)ccnc2c1N=Nc1ccc(Br)cc1
active: SNB-75 CNS 7.89% | SNB-19 CNS -1.72% | U251 CNS 6.85% | SN12C renal -23.6% | UO-31 renal 0.343% | CAKI-1 renal 3.98% | A498 renal -4.21%
inactive: HT29 colon 28.8% | PC-3 prostate 47.7% | SK-MEL-5 melanoma 22.7% | UACC-62 melanoma 48.9% | LOX IMVI melanoma 18% | SK-MEL-28 melanoma 20.5% | SK-MEL-2 melanoma 60% | EKVX NSCLC 25.9% | TK-10 renal 23.4% | ACHN renal 10.7% | CCRF-CEM leukemia 96.6% | MOLT-4 leukemia 83.1%

COC(=O)c1cc(C(=O)C(C)(C)C)n2c3ccccc3c3ccccc3c12
inactive: HT29 colon 99.4% | SNB-75 CNS 84.1% | SNB-19 CNS 109% | U251 CNS 97% | PC-3 prostate 59.2% | SK-MEL-5 melanoma 88.6% | UACC-62 melanoma 66.7% | LOX IMVI melanoma 91.1% | SK-MEL-28 melanoma 99.2% | SK-MEL-2 melanoma 93.3% | EKVX NSCLC 101% | SN12C renal 95.5% | UO-31 renal 84.7% | TK-10 renal 121% | ACHN renal 89.7% | CAKI-1 renal 60.7% | A498 renal 156% | CCRF-CEM leukemia 75.8% | MOLT-4 leukemia 67.1%

N#Cc1cc(-c2ccnc(Nc3ccc(N4CCN(C5COC5)CC4)cc3)n2)ccc1N1CCCC1
inactive: SNB-75 CNS 15.7% | SNB-19 CNS 117% | U251 CNS 75.7% | PC-3 prostate 64.4% | SK-MEL-5 melanoma 62.2% | UACC-62 melanoma 87.1% | LOX IMVI melanoma 40% | SK-MEL-28 melanoma 77.2% | SK-MEL-2 melanoma 84.5% | EKVX NSCLC 90.9% | SN12C renal 52.1% | UO-31 renal 30.5% | TK-10 renal 66.9% | ACHN renal 50.3% | CAKI-1 renal 18.1% | A498 renal 71.2% | CCRF-CEM leukemia 43.4% | MOLT-4 leukemia 40.4%

Cc1cccc(/C=C/c2ccc(NC(=S)NCCCCN(C)C)cc2)c1
active: SNB-75 CNS -84.4% | SNB-19 CNS -84% | PC-3 prostate -40.4% | SK-MEL-5 melanoma -92.3% | UACC-62 melanoma -88.4% | LOX IMVI melanoma -99.1% | SK-MEL-28 melanoma -96.5% | SK-MEL-2 melanoma -79.6% | EKVX NSCLC -90.5% | SN12C renal -84.5% | UO-31 renal -93.2% | TK-10 renal -89.8% | ACHN renal -100% | CAKI-1 renal -89.6% | A498 renal -83.7% | CCRF-CEM leukemia -36.6% | MOLT-4 leukemia -16.1%

COC(=O)c1cc(C(=O)C(Br)Br)n2c1ccc1c3ccccc3ccc12
inactive: HT29 colon 63.1% | SNB-75 CNS 66.4% | SNB-19 CNS 58.6% | U251 CNS 44.3% | PC-3 prostate 56.3% | SK-MEL-5 melanoma 61.7% | UACC-62 melanoma 51.8% | LOX IMVI melanoma 41.4% | SK-MEL-28 melanoma 105% | SK-MEL-2 melanoma 104% | EKVX NSCLC 43.3% | SN12C renal 53.3% | UO-31 renal 37.8% | TK-10 renal 65.3% | ACHN renal 36.2% | CAKI-1 renal 58.3% | A498 renal 121% | CCRF-CEM leukemia 35.6%

O=C(NN1C(=O)/C(=C/C=C/c2ccc([N+](=O)[O-])o2)SC1=S)c1ccncc1
active: HT29 colon -67.2% | SNB-75 CNS -38.6% | U251 CNS -91.2% | PC-3 prostate -63% | SK-MEL-5 melanoma -99.5% | UACC-62 melanoma -100% | LOX IMVI melanoma -94% | SK-MEL-28 melanoma -88.9% | SK-MEL-2 melanoma -79.3% | EKVX NSCLC -92% | SN12C renal -99.9% | UO-31 renal -97.2% | TK-10 renal -91% | ACHN renal -100% | CAKI-1 renal -100% | CCRF-CEM leukemia -43.9% | MOLT-4 leukemia -38.8%
inactive: A498 renal 18.9%

CC(=O)Nc1ccc(S(=O)(=O)Nc2ccc(-c3ccc4c(c3)NC(=O)/C4=C\c3ccc[nH]3)cc2)cc1
inactive: HT29 colon 118% | SNB-75 CNS 108% | SNB-19 CNS 73% | U251 CNS 89.2% | PC-3 prostate 91.4% | SK-MEL-5 melanoma 92.6% | UACC-62 melanoma 68.7% | LOX IMVI melanoma 85.2% | SK-MEL-2 melanoma 93.8% | EKVX NSCLC 55.6% | SN12C renal 100% | UO-31 renal 73.1% | TK-10 renal 69.3% | ACHN renal 75.5% | CAKI-1 renal 76.7% | A498 renal 139% | CCRF-CEM leukemia 80.2% | MOLT-4 leukemia 71.6%

CN1CCN(CCS(=O)(=O)Nc2cc(-c3ccc4ncnc(Nc5ccc(F)c(Cl)c5)c4c3)cnc2Cl)CC1
active: SK-MEL-5 melanoma -75.9% | UACC-62 melanoma -3.28% | LOX IMVI melanoma -57.5% | SK-MEL-28 melanoma 4.33% | SK-MEL-2 melanoma -52.2% | EKVX NSCLC -22.2% | TK-10 renal 1.24% | CAKI-1 renal 6.32% | A498 renal -30.9% | CCRF-CEM leukemia 8.02% | MOLT-4 leukemia -49.7%
inactive: HT29 colon 12% | SNB-75 CNS 22.1% | SNB-19 CNS 10.1% | U251 CNS 16.5% | PC-3 prostate 20.2% | SN12C renal 27.7% | UO-31 renal 18.2% | ACHN renal 23.2%

N#Cc1c(NC(=O)N2CCOCC2)n(-c2ccc(OC(F)(F)F)cc2)c2cc(F)ccc12
inactive: HT29 colon 90% | SNB-75 CNS 140% | U251 CNS 98.8% | PC-3 prostate 83.9% | SK-MEL-5 melanoma 82.4% | UACC-62 melanoma 73.2% | LOX IMVI melanoma 102% | SK-MEL-28 melanoma 89.5% | SK-MEL-2 melanoma 94% | EKVX NSCLC 90.1% | SN12C renal 93.5% | UO-31 renal 104% | TK-10 renal 113% | ACHN renal 93.2% | CAKI-1 renal 88.9% | A498 renal 177% | CCRF-CEM leukemia 85.5% | MOLT-4 leukemia 68.7%

CN(C)c1nc(NCCNS(=O)(=O)c2ccc(C(=O)/C=C/c3ccc(F)cc3)cc2)nc(N2CCOCC2)n1
active: HT29 colon -79.7% | U251 CNS -86.1% | LOX IMVI melanoma -97.6% | MOLT-4 leukemia -6.53%
inactive: SNB-75 CNS 58.5% | SNB-19 CNS 67.9% | PC-3 prostate 49.2% | SK-MEL-5 melanoma 66.1% | UACC-62 melanoma 55.2% | SK-MEL-28 melanoma 97.2% | SK-MEL-2 melanoma 62.2% | EKVX NSCLC 59% | SN12C renal 64.3% | UO-31 renal 60.1% | TK-10 renal 72.2% | ACHN renal 78.6% | CAKI-1 renal 57.3% | A498 renal 86.5% | CCRF-CEM leukemia 22.5%

CN1CCN(c2ccc3c4c(cccc24)C(=O)N(c2cccc(-c4nn(-c5ccccc5)cc4-c4nc5ccccc5s4)c2)C3=O)CC1
inactive: HT29 colon 45.6% | SNB-75 CNS 81.9% | SNB-19 CNS 82.9% | U251 CNS 67.9% | PC-3 prostate 90.6% | SK-MEL-5 melanoma 90.3% | UACC-62 melanoma 119% | LOX IMVI melanoma 96.6% | SK-MEL-28 melanoma 51.6% | SK-MEL-2 melanoma 120% | SN12C renal 94.8% | UO-31 renal 68.5% | TK-10 renal 119% | ACHN renal 101% | CAKI-1 renal 97% | CCRF-CEM leukemia 60.3% | MOLT-4 leukemia 47.5%

CS(=O)(=O)c1ccc(-n2nc(C(=O)NCc3ccccc3)cc2-c2ccc(Cl)cc2)cc1
inactive: HT29 colon 74% | SNB-75 CNS 89.7% | SNB-19 CNS 78.9% | U251 CNS 80.7% | PC-3 prostate 75.5% | SK-MEL-5 melanoma 71.5% | UACC-62 melanoma 73.9% | LOX IMVI melanoma 89.4% | SK-MEL-2 melanoma 92.9% | EKVX NSCLC 68% | SN12C renal 80.8% | UO-31 renal 56.5% | TK-10 renal 104% | ACHN renal 91.3% | CAKI-1 renal 76.1% | A498 renal 124% | CCRF-CEM leukemia 58.6% | MOLT-4 leukemia 59.4%

Oc1ccc(F)c(Nc2nc(SCCN3CCOCC3)nc3c2cnn3CC(Cl)c2ccc(Br)cc2)c1 (centres undefined)
inactive: SNB-75 CNS 15.2% | SNB-19 CNS 46.1% | U251 CNS 21.9% | SK-MEL-5 melanoma 18.1% | UACC-62 melanoma 20.8% | SK-MEL-28 melanoma 21% | SK-MEL-2 melanoma 33.5% | EKVX NSCLC 30% | SN12C renal 32.3% | UO-31 renal 16.9% | TK-10 renal 68.6% | ACHN renal 16.5% | CAKI-1 renal 24% | A498 renal 63.1%
active: HT29 colon 8.07% | PC-3 prostate 7.79% | LOX IMVI melanoma -17.8% | CCRF-CEM leukemia -3.71% | MOLT-4 leukemia 6.17%

NC(=Nc1ccc(OCCCCCCCCn2cnnn2)cc1)c1ccccc1
inactive: SNB-75 CNS 45.4% | SNB-19 CNS 20.8% | PC-3 prostate 36.2% | UACC-62 melanoma 28.3% | LOX IMVI melanoma 23% | SK-MEL-28 melanoma 65.1% | SK-MEL-2 melanoma 21% | EKVX NSCLC 40% | SN12C renal 27% | UO-31 renal 41.6% | TK-10 renal 64.8% | ACHN renal 32.3% | A498 renal 114% | CCRF-CEM leukemia 19.6% | MOLT-4 leukemia 20.9%
